Test results taken from patent US20150359843, “P53 ACTIVATING PEPTIDES” (Agency for Science, Technology and Research, published 2015).

Tests used:
[1] = target: p53 wt-Δ22 (C-terminal truncated, lacking 372-393) (UniProt P04637 P04637:1-371); test: pulldown; 36 nM RE; settings: tags: none (CosmoBio PURE IVT); chain copies: 4 inferred; dsDNA, one strand shown
p53 wt-FL = p53 wt-FL (UniProt P04637 P04637:1-393); test: pulldown; 36 nM RE; 17-fold when p53 amount doubled; settings: tags: none (CosmoBio PURE IVT); chain copies: 4 inferred; dsDNA, one strand shown
Sequence of p53 wt-FL (P04637 whole entry, one chain of several): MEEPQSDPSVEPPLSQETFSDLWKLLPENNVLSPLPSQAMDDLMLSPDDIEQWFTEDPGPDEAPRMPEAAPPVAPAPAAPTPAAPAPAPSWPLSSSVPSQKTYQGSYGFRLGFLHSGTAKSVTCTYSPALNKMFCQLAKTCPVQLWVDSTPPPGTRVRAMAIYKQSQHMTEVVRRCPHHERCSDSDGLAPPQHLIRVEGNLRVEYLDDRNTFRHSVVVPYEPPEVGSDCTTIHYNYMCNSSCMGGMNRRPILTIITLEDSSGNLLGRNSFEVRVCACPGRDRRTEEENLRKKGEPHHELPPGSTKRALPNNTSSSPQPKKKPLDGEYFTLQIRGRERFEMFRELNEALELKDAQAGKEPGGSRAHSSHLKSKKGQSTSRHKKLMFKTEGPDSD

Sequence of p53 wt-Δ22 (C-terminal truncated, lacking 372-393) (P04637 1-371, stated change not applied, one chain of several): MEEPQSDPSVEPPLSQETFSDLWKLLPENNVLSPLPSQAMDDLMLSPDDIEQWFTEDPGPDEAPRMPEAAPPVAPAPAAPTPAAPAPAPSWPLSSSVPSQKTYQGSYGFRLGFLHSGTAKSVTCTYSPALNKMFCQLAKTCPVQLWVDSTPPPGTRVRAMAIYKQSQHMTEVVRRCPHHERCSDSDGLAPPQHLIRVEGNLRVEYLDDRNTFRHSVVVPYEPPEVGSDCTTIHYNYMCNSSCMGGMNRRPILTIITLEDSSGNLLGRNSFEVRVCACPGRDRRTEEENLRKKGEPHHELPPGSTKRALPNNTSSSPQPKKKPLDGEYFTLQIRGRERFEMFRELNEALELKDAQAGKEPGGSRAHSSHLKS

Row | Sequence | binding signal [1] | binding signal (p53 wt-FL)
1 | CTTGGGAACAAGGGCATGAGCTTGTCTGGGCT | ~3 fold over control DNA | 
2 | CGCGCCTGCAAGTCCTGACTTGTCCGCGGC |  | ~2.8 fold over control DNA
